Bioassay records from PubChem BioAssay.
Shown are actives, neighbours in structure and some others; about 1.2% of the full set was active somewhere.
COUP-TFII inh = blocks human COUP-TFII nuclear receptor; P24468; HEK293T NGFI-A luciferase reporter, luminescence; inhibition, % at 8.6 µM; 370,000 compounds, 0.7% hits; AID 686940;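 active = inhibition above a per-plate cutoff, mean inhibition of test wells between control levels plus 3 SD, cut at about 38% in these data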;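 note: cells cotransfected with COUP-TFII expression vector driving the NGFI-A reporter; 0% = median of COUP-TF2 test wells and 100% = reporter-only cells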
Target sequence (P24468 whole entry, looked up): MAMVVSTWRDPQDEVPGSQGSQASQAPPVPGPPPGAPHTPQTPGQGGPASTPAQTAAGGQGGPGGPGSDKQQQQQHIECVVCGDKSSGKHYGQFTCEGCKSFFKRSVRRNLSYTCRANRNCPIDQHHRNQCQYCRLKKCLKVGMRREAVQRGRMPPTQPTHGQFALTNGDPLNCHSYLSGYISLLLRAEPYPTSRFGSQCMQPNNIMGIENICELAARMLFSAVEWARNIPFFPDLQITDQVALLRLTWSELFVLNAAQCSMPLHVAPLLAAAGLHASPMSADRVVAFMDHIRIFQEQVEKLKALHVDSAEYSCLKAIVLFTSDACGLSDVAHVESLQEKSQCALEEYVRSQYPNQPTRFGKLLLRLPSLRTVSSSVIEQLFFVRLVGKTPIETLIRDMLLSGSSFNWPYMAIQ
Gli-Sufu block = Gli-Sufu pathway antagonism. 340,000 compounds, 0.74% hits. inhibition, % at 5 µM. Sufu-KO-LIGHT fibroblasts, Gli luciferase reporter luminescence;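 active = inhibition above about 55%, limit read from the data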;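 note: 0% = DMSO-treated cells and 100% = wells with medium but no cells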
SRC2 inh = inhibits human steroid receptor coactivator 2. Q15596. HEK293 GAL4-SRC2 luciferase reporter, luminescence. inhibition, % at 9 µM. 370,000 compounds, 0.17% hits;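 active = inhibition above the mean inhibition of all tested compounds plus 3 SD, set per campaign, cut at about 52% in these data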;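 note: 0% = DMSO treated cells and 100% = cells given Gossypol at 36 µM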
NCOA3 inh = inhibitors of human steroid receptor coactivator 3 (SRC3); HEK293 GAL4-SRC3 luciferase reporter, luminescence; AID 588352; inhibition, % at 3.6 µM; Q9Y6Q9; 360,000 compounds, 0.17% hits;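 active = inhibition above a per-campaign cutoff, the mean of all compounds plus 3 SD, cut at about 60% in these data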;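 note: 0% = DMSO-treated cells and 100% = gossypol-treated cells at 36 µM; higher means less SRC3-driven luciferase light from the GAL4 reporter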
SRC1 inh = human NCOA1 inhibition; inhibition, % at 3.6 µM; Q15788; HEK293 GAL4-SRC1 luciferase reporter, luminescence; 360,000 compounds, 0.12% hits;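 active = inhibition above the campaign mean plus 3 SD, with each screening campaign given its own cutoff, cut at about 60% in these data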;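 note: 0% = DMSO treated cells and 100% = gossypol at 36 µM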
LRH-1 inv ag = NR5A2 inverse agonism in reporter assay; HEK293T StAR-luciferase reporter, LRH-1 transfected, 24 h; inhibition, % at 3.6 µM; 360,000 compounds, 0.13% hits;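 active = inhibition above the mean inhibition of all tested compounds plus 3 SD, cut at about 73% in these data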;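 note: 0% = DMSO wells and 100% = reporter-only cells lacking LRH-1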
Numbers without * were called inactive.

CCc1ccccc1NC(=O)C1=CC(c2cccs2)=NS(=O)(=O)N1C was read as COUP-TFII inh 6, Gli-Sufu block -8, SRC2 inh -2, NCOA3 inh 0, SRC1 inh -11 and LRH-1 inv ag 25.
COC(=O)C1=C(C)N(C)C(=O)NC1c1ccccc1 (stereo not drawn) was read as COUP-TFII inh 8, Gli-Sufu block -2, SRC2 inh -32, NCOA3 inh 10, SRC1 inh 11 and LRH-1 inv ag 14.
For O=C(c1ccc(F)cc1)C(CN1CCOCC1)c1ccccc1 (stereo not drawn) the results were COUP-TFII inh 3, Gli-Sufu block 11, SRC2 inh 52, NCOA3 inh 74*, SRC1 inh 6 and LRH-1 inv ag 8.
`COC(=O)C1=C(C)N(Cc2ccccc2C(F)(F)F)C(=NCc2ccc(OC)cc2)NC1c1cccc(Cl)c1` (stereo not drawn) gave COUP-TFII inh -1 and SRC2 inh 18.
For CCCCCCCCCCCCCCCC[N+](C)(C)CC the results were COUP-TFII inh 12, Gli-Sufu block 75*, SRC2 inh 17, NCOA3 inh 17, SRC1 inh 14 and LRH-1 inv ag 32.
Screening CC(=O)CC[C@@H]1CC[C@]2(CCCN(C(=O)C(C)(C)C)C2)O1 returned COUP-TFII inh 1 and SRC2 inh 11.
For CCN(CC)c1ccc2nc3ccccc3[n+](CC)c2c1 the results were Gli-Sufu block 26, NCOA3 inh 68*, SRC1 inh 63* and LRH-1 inv ag 76*.
CCCCNC(=O)NC1CCN(CC(=O)Nc2ccc3c(c2)OCCO3)CC1 was read as COUP-TFII inh -7 and SRC2 inh 9.
`Nc1cc(Nc2ccccc2)ccn1` gave COUP-TFII inh 19, Gli-Sufu block -6, SRC2 inh 14, NCOA3 inh -26, SRC1 inh -7 and LRH-1 inv ag -17.
For CC(Sc1nnc(NC2CC2)s1)C(=O)Nc1ccc(N2CCOCC2)cc1 (stereo not drawn) the results were COUP-TFII inh -12, Gli-Sufu block -3, SRC2 inh -21, NCOA3 inh -14, SRC1 inh -7 and LRH-1 inv ag -1.
For CCC1C/C(=C\c2cccnc2)C(=O)/C(=C/c2cccnc2)C1 (stereo not drawn) the results were COUP-TFII inh 91*, Gli-Sufu block -3, SRC2 inh 92*, NCOA3 inh 45, SRC1 inh -394 and LRH-1 inv ag 52.
Screening Oc1c(N=Nc2ccccn2)ccc2ccccc12 returned COUP-TFII inh -17, Gli-Sufu block 82*, SRC2 inh -21, NCOA3 inh -50, SRC1 inh -45 and LRH-1 inv ag -3.
For C=C1C(=O)O[C@@H]2[C@H]3O[C@]3(C)CC/C=C(\C)CC[C@@H]12 the results were COUP-TFII inh -12, Gli-Sufu block 0, SRC2 inh 3, NCOA3 inh -6, SRC1 inh 14 and LRH-1 inv ag 3.
COc1ccc(CCC[C@@H](CCC(=O)N(c2ccccc2)c2ccccc2)CCc2ccccc2)cc1 was read as COUP-TFII inh 1 and SRC2 inh 5.
Screening O=C(CN1CCC(Cc2ccccc2)CC1)NCCc1ccc(F)cc1 returned COUP-TFII inh -1, Gli-Sufu block 4, SRC2 inh -12, NCOA3 inh -5, SRC1 inh 7 and LRH-1 inv ag 1.
`CC(C)N1C(=O)S/C(=C/c2ccc(Sc3nc4ccccc4[nH]3)o2)C1=O` gave COUP-TFII inh 4, Gli-Sufu block 38, SRC2 inh 14, NCOA3 inh 19, SRC1 inh 10 and LRH-1 inv ag 2.
For O=C(CN1CCC(c2nc3ccccc3s2)CC1)N1CCCCC1 the results were COUP-TFII inh -7, Gli-Sufu block 19, SRC2 inh 1, NCOA3 inh 2, SRC1 inh -6 and LRH-1 inv ag -2.
Screening CCOC(=O)N[C@@H](Cc1cccnc1)C(=O)N1CCC[C@H]1C(=O)NCCc1ccccc1Cl returned COUP-TFII inh 19 and SRC2 inh 8.
For NNC(=O)COc1ccc(-c2nccc(-c3ccc(F)cc3)n2)cc1 the results were COUP-TFII inh 15, Gli-Sufu block 18, SRC2 inh 53*, NCOA3 inh -3, SRC1 inh -32 and LRH-1 inv ag 13.
For O=c1ccc(-c2ccc(S(=O)(=O)NCc3cccc(Br)c3)s2)n[nH]1 the results were COUP-TFII inh 9, SRC2 inh 1, NCOA3 inh -5, SRC1 inh -3 and LRH-1 inv ag 25.
`Nc1nc(N)nc(-c2cc(O)ccc2O)n1` gave COUP-TFII inh 25, Gli-Sufu block -19, SRC2 inh 39, NCOA3 inh 59, SRC1 inh 71* and LRH-1 inv ag 54.
For Cc1oc2c(c1C(=O)NCc1cccnc1)C(=O)c1ccccc1C2=O the results were Gli-Sufu block 80*.
For NC(=O)c1cccc(-c2cnc(N)c(C(=O)c3cccnc3)n2)c1 the results were Gli-Sufu block -10, NCOA3 inh 63*, SRC1 inh 75* and LRH-1 inv ag 63.
`COC(=O)c1cc2c(n1S(=O)(=O)c1ccc(C)cc1)C(=O)C(=O)c1[nH]cc(C(=O)OCc3ccccc3)c1-2` gave Gli-Sufu block 87*, NCOA3 inh 88*, SRC1 inh 87* and LRH-1 inv ag -2.
Screening COc1ccc(N2CCN(C(=O)CC(C)S(=O)(=O)c3ccc4c(c3)NC(=O)CO4)CC2)cc1 (stereo not drawn) returned COUP-TFII inh -4, Gli-Sufu block -18, SRC2 inh 19, NCOA3 inh 2, SRC1 inh 4 and LRH-1 inv ag 20.
CN(Cc1ccccc1)C1=CC(=[N+]2CCCCC2)CC(C)(C)C1 was read as COUP-TFII inh 75*, Gli-Sufu block 85*, SRC2 inh -2, NCOA3 inh 72*, SRC1 inh 61* and LRH-1 inv ag 84*.
For COc1ccc(OCC2CN(Cc3ccccc3)S(=O)(=O)CCO2)cc1 (stereo not drawn) the results were COUP-TFII inh -5 and SRC2 inh 20.
For CN(C)CCNC(=O)Cc1ncc(C(F)(F)F)cc1Cl the results were COUP-TFII inh 13, Gli-Sufu block 4, SRC2 inh -14, NCOA3 inh 10, SRC1 inh -8 and LRH-1 inv ag 1.
Screening c1ccc(CNc2ncnc3c2oc2ccccc23)nc1 returned COUP-TFII inh 0, Gli-Sufu block 9, SRC2 inh -69, NCOA3 inh -48, SRC1 inh -101 and LRH-1 inv ag -44.
For S=C(c1ccc(-c2ccccc2)cc1)N1CCOCC1 the results were COUP-TFII inh 34, Gli-Sufu block -2, SRC2 inh 52*, NCOA3 inh 35, SRC1 inh 35 and LRH-1 inv ag 6.
Screening O=C(Nc1ccc(OC(F)(F)F)cc1)Nc1cccc([N+](=O)[O-])c1 returned COUP-TFII inh -6, Gli-Sufu block 40, SRC2 inh -5, NCOA3 inh 62*, SRC1 inh -2 and LRH-1 inv ag 29.
